About 83,000 compounds went through this panel and 20% of them were active in at least one assay; those are over-represented in the sample as a whole.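 The endpoint reported here, percent growth, reads 100 for growth as untreated, 0 for no net growth and -100 for all cells dead.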 Activity calls are given as the source filed them. How the source made its calls: active means growth percent below 10; inactive means the rest.
The compounds below were run on LOX IMVI melanoma (assay: NCI-60 one-dose screen, 48 h (100 = growth as untreated, 0 = no growth, -100 = all killed)). Conditions: 10 µM unless noted.

SMILES	growth
CCCCCCNC(=O)Oc1ccc(/C(=C(/C)Cc2ccc(OC)cc2)c2ccc(OCCN3CCCCC3)cc2)cc1	82.9% (inactive)
COc1cc(/C=C/C(=O)/C=C(/C=C/c2ccc(OC(C)=O)c(OC)c2)OB(F)F)ccc1OC(C)=O	20% (inactive)
O=C(CCC(=O)N(CCO)CCO)N(CCO)CCO	101% (inactive)
O=C(O)c1ccc(Br)nc1	97.2% (inactive)
COc1ccc2c(c1)/C(=C1/S/C(=N/c3nnc(C)s3)NC1=O)C(=O)N2Cc1ccc(Br)cc1	32.1% (inactive)
COc1ccc(C2=C/C(=C\c3ccc(Cl)cc3)C(=O)NN2C(=S)NN)cc1	101% (inactive)
CCC(C)(C)c1ccc(OCCCCCCN2CCN(c3ccc(C)c(Cl)c3)CC2)cc1	81.8% (inactive)
COC1=C(OC)C(=O)c2ccccc2C1=O	63.4% (inactive)
CCOC1=C(Cl)C(=O)C(OCC)=C(Cl)C1=O	104% (inactive)
CCS(=O)(=O)OCCO[C@H]1Cc2cc3ccc(=O)oc3cc2OC1(C)C	109% (inactive)
O=CN/N=C/c1ccc(Cl)c([N+](=O)[O-])c1	17% (inactive)
CCN(CC)CCCNc1c2ccc(Cl)cc2nc2ccc(OC)cc12	-43.1% (active)
COc1ccc(-c2nc(SCC(C)C)nc(Nc3ccc(C)cc3)c2C#N)cc1	73.9% (inactive)
CC(=O)OC1/C=C\CC/C=C\C1 (stereo not given)	106% (inactive)
CCCCCCC(C)N(CC(C)(C)O)C(=O)c1ccc([N+](=O)[O-])cc1 (stereo not given)	104% (inactive)
CC(=O)Nc1nc(C)c(C(=O)NNC(=O)Nc2ccccc2)s1	97.9% (inactive)
COC(=O)C(C)[C@H]1CC[C@@H]2[C@]1(C)CC=C1[C@]23C=C[C@]2(C[C@@H](OC(C)=O)CC[C@]12C)C(C(=O)OC)C3C(=O)OC (stereo not given in full)	91.7% (inactive)
CC/C(=N\Nc1nc2ccccc2n1C)c1ccccn1	-15% (active)
COc1ccc(Cn2cc3c(c2-c2ccc(O)cc2)CCc2cnoc2-3)cc1	35.4% (inactive)
COc1ccc2c(c1)/C(=C/c1c(-c3cc(OC)c(OC)c(OC)c3)nc3sccn13)C(=O)N2	98.3% (inactive)

SMILES	growth
O=C(N/N=C\c1ccc(Cl)cc1)C(=O)N/N=C\c1ccc(Cl)cc1	106% (inactive)
c1ccc2[nH]c(-c3ccc(OCCCCCOc4ccc(-c5nc6ccccc6[nH]5)cc4)cc3)nc2c1	-77% (active)
O=C1Nc2c(c(=O)n(-c3ccccc3)c3ccccc23)C(c2ccc(Cl)cc2)N1 (stereo not given)	36.4% (inactive)
CN1CCN(Cc2ccc(NC(=O)c3cncc(C#Cc4c(N)ncc5ccc(F)cc45)c3)cc2C(F)(F)F)CC1	-8.63% (active)
CCCCN(CCCC)c1ccc(C(=O)O)cc1	99.4% (inactive)
CNc1ccc(Nc2ccc(S(=O)(=O)O)cc2)c2c1C(=O)c1ccccc1C2=O	88.2% (inactive)
c1cc(C2CCCCC2)ccc1OCCCCCCN1CCNCC1	-90.5% (active)
O=C(O)c1occ(Cl)c1Cl	99.7% (inactive)
COc1cc(-c2nn(-c3ccc(NC(=O)Nc4ccc(Cl)c(Cl)c4)cc3)cc2-c2ccncc2)ccc1Cl	20.1% (inactive)
CN1CCN(Cc2ccc(NC(=O)c3ccc(C#Cc4c(N)ncc5ccc(F)cc45)cc3)cc2C(F)(F)F)CC1	-94.3% (active)
C#CCCCCCCC[C@@H]1OC(=O)[C@H]([C@@H](C)CC)NC(=O)[C@H]([C@@H](C)CC)NC(=O)CC(=O)[C@@H]1C	92.1% (inactive)
c1ccc(C(=NNc2nc3ccccc3o2)c2ccccn2)nc1	0.582% (active)
CC(C)OC(=O)c1ccc2n1CCCc1cnc(Nc3ccccc3)nc1-2	78.7% (inactive)
COc1ccc(-c2nc(N)n(C(=S)Nc3ccccc3)n2)cc1	94.3% (inactive)
COc1ccc(C(=O)CN2C(=O)NC(c3ccccc3)(c3ccccc3)C2=O)cc1	98% (inactive)
CC(=O)CC(=O)OC/C=C(/C)CCC=C(C)C	97.7% (inactive)
COc1cc(N)c2nccc(C)c2c1OC	96.2% (inactive)
CCn1cc(C(=O)O)c(=O)c2cc(F)c(N3CCN(S(=O)(=O)c4ccc(Cl)cc4)CC3)cc21	19.9% (inactive)
Nc1ccc(N=Nc2ccccc2)c2cc(S(=O)(=O)O)ccc12	97.7% (inactive)
O=C(O)CS(=O)c1ccc(Cl)cc1 (stereo not given)	91% (inactive)

These compounds were tested on SK-MEL-28 melanoma in the same assay as above. Conditions: 10 µM unless noted.

SMILES	growth
CCCCCCNC(=O)Oc1ccc(/C(=C(/C)Cc2ccc(OC)cc2)c2ccc(OCCN3CCCCC3)cc2)cc1	96.8% (inactive)
COc1cc(/C=C/C(=O)/C=C(/C=C/c2ccc(OC(C)=O)c(OC)c2)OB(F)F)ccc1OC(C)=O	66.8% (inactive)
O=C(CCC(=O)N(CCO)CCO)N(CCO)CCO	106% (inactive)
O=C(O)c1ccc(Br)nc1	104% (inactive)
COc1ccc2c(c1)/C(=C1/S/C(=N/c3nnc(C)s3)NC1=O)C(=O)N2Cc1ccc(Br)cc1	32.6% (inactive)
COc1ccc(C2=C/C(=C\c3ccc(Cl)cc3)C(=O)NN2C(=S)NN)cc1	113% (inactive)
CCC(C)(C)c1ccc(OCCCCCCN2CCN(c3ccc(C)c(Cl)c3)CC2)cc1	96.5% (inactive)
COC1=C(OC)C(=O)c2ccccc2C1=O	101% (inactive)
CCOC1=C(Cl)C(=O)C(OCC)=C(Cl)C1=O	109% (inactive)
CCS(=O)(=O)OCCO[C@H]1Cc2cc3ccc(=O)oc3cc2OC1(C)C	116% (inactive)
O=CN/N=C/c1ccc(Cl)c([N+](=O)[O-])c1	43% (inactive)
CCN(CC)CCCNc1c2ccc(Cl)cc2nc2ccc(OC)cc12	-72.3% (active)
COc1ccc(-c2nc(SCC(C)C)nc(Nc3ccc(C)cc3)c2C#N)cc1	94.6% (inactive)
CC(=O)OC1/C=C\CC/C=C\C1 (stereo not given)	111% (inactive)
CCCCCCC(C)N(CC(C)(C)O)C(=O)c1ccc([N+](=O)[O-])cc1 (stereo not given)	111% (inactive)
CC(=O)Nc1nc(C)c(C(=O)NNC(=O)Nc2ccccc2)s1	105% (inactive)
COC(=O)C(C)[C@H]1CC[C@@H]2[C@]1(C)CC=C1[C@]23C=C[C@]2(C[C@@H](OC(C)=O)CC[C@]12C)C(C(=O)OC)C3C(=O)OC (stereo not given in full)	95% (inactive)
CC/C(=N\Nc1nc2ccccc2n1C)c1ccccn1	16.2% (inactive)
COc1ccc(Cn2cc3c(c2-c2ccc(O)cc2)CCc2cnoc2-3)cc1	54.3% (inactive)
COc1ccc2c(c1)/C(=C/c1c(-c3cc(OC)c(OC)c(OC)c3)nc3sccn13)C(=O)N2	98.8% (inactive)

SMILES	growth
O=C(N/N=C\c1ccc(Cl)cc1)C(=O)N/N=C\c1ccc(Cl)cc1	111% (inactive)
c1ccc2[nH]c(-c3ccc(OCCCCCOc4ccc(-c5nc6ccccc6[nH]5)cc4)cc3)nc2c1	-71.6% (active)
O=C1Nc2c(c(=O)n(-c3ccccc3)c3ccccc23)C(c2ccc(Cl)cc2)N1 (stereo not given)	90.9% (inactive)
CN1CCN(Cc2ccc(NC(=O)c3cncc(C#Cc4c(N)ncc5ccc(F)cc45)c3)cc2C(F)(F)F)CC1	-84.9% (active)
CCCCN(CCCC)c1ccc(C(=O)O)cc1	107% (inactive)
CNc1ccc(Nc2ccc(S(=O)(=O)O)cc2)c2c1C(=O)c1ccccc1C2=O	112% (inactive)
c1cc(C2CCCCC2)ccc1OCCCCCCN1CCNCC1	60.1% (inactive)
O=C(O)c1occ(Cl)c1Cl	116% (inactive)
COc1cc(-c2nn(-c3ccc(NC(=O)Nc4ccc(Cl)c(Cl)c4)cc3)cc2-c2ccncc2)ccc1Cl	41.5% (inactive)
CN1CCN(Cc2ccc(NC(=O)c3ccc(C#Cc4c(N)ncc5ccc(F)cc45)cc3)cc2C(F)(F)F)CC1	-97.8% (active)
C#CCCCCCCC[C@@H]1OC(=O)[C@H]([C@@H](C)CC)NC(=O)[C@H]([C@@H](C)CC)NC(=O)CC(=O)[C@@H]1C	108% (inactive)
c1ccc(C(=NNc2nc3ccccc3o2)c2ccccn2)nc1	25.2% (inactive)
CC(C)OC(=O)c1ccc2n1CCCc1cnc(Nc3ccccc3)nc1-2	92.9% (inactive)
COc1ccc(-c2nc(N)n(C(=S)Nc3ccccc3)n2)cc1	116% (inactive)
COc1ccc(C(=O)CN2C(=O)NC(c3ccccc3)(c3ccccc3)C2=O)cc1	103% (inactive)
CC(=O)CC(=O)OC/C=C(/C)CCC=C(C)C	113% (inactive)
COc1cc(N)c2nccc(C)c2c1OC	115% (inactive)
CCn1cc(C(=O)O)c(=O)c2cc(F)c(N3CCN(S(=O)(=O)c4ccc(Cl)cc4)CC3)cc21	44.6% (inactive)
Nc1ccc(N=Nc2ccccc2)c2cc(S(=O)(=O)O)ccc12	118% (inactive)
O=C(O)CS(=O)c1ccc(Cl)cc1 (stereo not given)	105% (inactive)
